In PubChem BioAssay (EPA / NIEHS):
Records with an inconclusive call do not appear. Activity calls are given as the source filed them. How the source made its calls: active means hit-call score of the fitted dose curve at least 0.9, where 1 is the maximum; inconclusive means response in the unintended direction; inactive means score below 0.9.

read-out: Cytochrome P450 2C19 (Homo sapiens) (UniProt P33261); experiment: CLD_CYP2C19_6hr: CellzDirect (CLD) Gene Expression Assay for xenobiotic metabolism (CYP2C19) at 6 hours (AID 2283678)
Procedure: CLD_6hr is a cell-based, multiplexed-readout assay that uses hepatocyte, a human liver primary cell, with measurements taken at 6 hours after chemical dosing in a 96-well plate.CLD_CYP2C19_6hr is one of 16 assay component(s) measured or calculated from the CLD_6hr assay. It is designed to make measurements of mRNA induction, a form of inducible reporter, as detected with chemiluminescence signals by Quantitative Nuclease Protection Assay (qNPA) technology.Data from the assay component CLD_CYP2C19_6hr was analyzed at the endpoint, CLD_CYP2C19_6hr, in the positive analysis fitting direction relative to DMSO as the negative control and baseline of activity. Using a type of inducible reporter, gain-of-signal activity can be used to understand changes in the reporter gene as they relate to the gene CYP2C19. Furthermore, this assay endpoint can be referred to as a primary readout. To generalize the intended target to other relatable targets, this assay endpoint is annotated to the cyp intended target family, where subfamily is xenobiotic metabolism.
Human hepatocyte cultures were treated daily for two consecutive days with fresh dosing solutions containing appropriate concentrations of the 320 ToxCast chemicals (chemical identities were blinded to CellzDirect and other ToxCast collaborators), vehicle control (0.2% DMSO), and positive control inducers as summarized in Table 1. Due to the large number of treatment groups and chemicals examined, the ToxCast chemicals were divided into two groups (spanning two independent cultures of hepatocytes from separate donor preparations (Hu778: ToxCast plates 1 and 2; Hu776: ToxCast plates 3 and 4). Each preparation of human hepatocyte cultures was treated with respective vehicle control, medium only control, set of six positive controls/reference chemicals for the five hepatic receptor pathways, and a subset of eight of the ToxCast chemicals (indoxacarb, pyrithiobac-sodium, norflurazon, cyhalofop-butyl, methomyl, thiram, acetochlor, and propiconazole). These replicate data, coupled with internal replicates designed within the blinded ToxCast chemical library, provided additional data to evaluate interindividual differences between hepatocyte preparations and their potential impact on chemical profiles.Cell morphology and integrity were evaluated using phase-contrast microscopy as an indicator of hepatocyte cell health (Tyson & Green, 1987). Cultures for each treatment group (i.e., media, vehicle [0.2% DMSO], positive control inducers [multiple concentrations], and the ToxCast chemicals [multiple concentrations]) were observed and cell morphology was assessed relative to vehicle control cultures at each harvest time point (0, 6, 24, or 48 h). […] Images were evaluated at the conclusion of the study to assess changes in cell integrity and account for the effects of chemical exposure on uncharacteristic changes in concentration-dependent gene expression profiles. The results from these determinations of apparent cytotoxicity were annotated (yes/no) alongside the corresponding qNPA data for reference.At the conclusion of each treatment period, hepatocyte cultures (96-well) were washed with 1 volume of HBSS, lysed by addition of 25 ul ArrayPlate lysis buffer (HTG, Tucson, AZ), and 70 ul/well of Denaturation Oil, denatured by incubation at 95C for 10 min, and frozen at approximately -70C until analysis by nuclease protection assay (qNPA) (Roberts et al., 2007). For qNPA analysis, cell lysates were thawed at 50C for approximately 30 min, qNPA probes were added, and samples were incubated at 95C for 10 min to begin the detection process by denaturing the target RNA, dissociating the duplexes and secondary structure hybridization. At the conclusion of the hybridization period, S1 nuclease reagent was added to each sample to digest all nonprotected nucleotides at 50C for 60-90 min. […]

Sequence of Cytochrome P450 2C19 (Homo sapiens) (P33261 whole entry, looked up): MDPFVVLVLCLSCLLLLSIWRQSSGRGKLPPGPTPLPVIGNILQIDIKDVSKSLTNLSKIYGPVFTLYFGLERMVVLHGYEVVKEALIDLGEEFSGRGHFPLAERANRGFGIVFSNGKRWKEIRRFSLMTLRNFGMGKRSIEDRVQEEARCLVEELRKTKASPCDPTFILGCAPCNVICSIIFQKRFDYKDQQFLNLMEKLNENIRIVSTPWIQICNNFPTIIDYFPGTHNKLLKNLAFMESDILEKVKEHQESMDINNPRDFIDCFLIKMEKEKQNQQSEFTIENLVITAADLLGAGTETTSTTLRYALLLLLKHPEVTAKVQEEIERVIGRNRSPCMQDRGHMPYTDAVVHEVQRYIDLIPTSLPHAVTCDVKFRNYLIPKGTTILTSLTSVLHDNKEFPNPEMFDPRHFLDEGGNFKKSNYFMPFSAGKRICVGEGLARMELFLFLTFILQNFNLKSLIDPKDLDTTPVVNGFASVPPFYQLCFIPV

SMILES	outcome
COC(=O)c1ccccc1C(=O)OC	inactive
CCCCOC(=O)c1ccccc1C(=O)OCCCC	inactive
CCOP(=S)(OCC)SCn1c(=O)oc2cc(Cl)ccc21	inactive
CNC(=S)S	inactive
O=C(O)COc1nc(Cl)c(Cl)cc1Cl	inactive
Cc1ccc(-c2c(Cl)nc(C#N)n2S(=O)(=O)N(C)C)cc1	inactive
Cc1cc(Cl)ccc1OCC(=O)O	inactive
COc1nc(C)nc(NC(=O)NS(=O)(=O)c2ccccc2CCC(F)(F)F)n1	inactive
CCc1nn(C)c(C(=O)NCc2ccc(C(C)(C)C)cc2)c1Cl	inactive
COc1nc(C)nc(NC(=O)NS(=O)(=O)c2ccccc2Cl)n1	inactive
COc1nc(NC(C)C)nc(NC(C)C)n1	inactive
CCOC(=O)C(Cl)Cc1cc(-n2nc(C)n(C(F)F)c2=O)c(F)cc1Cl (configuration not stated)	inactive
CCON=C(CC)C1=C(O)CC(c2c(C)cc(C)cc2C)CC1=O (configuration not stated)	inactive
O=C(O)c1nc(Cl)ccc1Cl	inactive
CC(C)C1(C)N=C(c2nc3ccccc3cc2C(=O)O)NC1=O (configuration not stated)	inactive
COC(=O)C(C)Oc1ccc(Oc2ccc(Cl)cc2Cl)cc1 (configuration not stated)	inactive
CCCCNC(=O)n1c(NC(=O)OC)nc2ccccc21	inactive
COC(=O)N(OC)c1ccccc1COc1ccn(-c2ccc(Cl)cc2)n1	inactive
COP(N)(=O)SC (configuration not stated)	inactive
COc1cnc(OC)n2nc(NS(=O)(=O)c3c(OCC(F)F)cccc3C(F)(F)F)nc12	inactive
CCNc1nc(Cl)nc(NC(C)C)n1	inactive
CS/C(C)=N/OC(=O)N(C)SN(C)C(=O)O/N=C(\C)SC	inactive
